Assay outcomes as filed in PubChem.
Hits are enriched below; roughly 2.9% of the tested compounds scored in any of these assays.
PAFAH1B2 FP inh: PAFAH1B2 (human) inhibition; P68402; recombinant PAFAH1B2, FP-rhodamine activity probe, fluorescence polarization; inhibition, % at 3.39 µM; 1.2% of 340,000 active;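 active means inhibition above the mean of all tested compounds plus 3 SD, cut at about 24% in these data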;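 further: 0% = enzyme with DMSO and 100% = wells lacking PAFAH1B2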
Target sequence (P68402 whole entry, looked up): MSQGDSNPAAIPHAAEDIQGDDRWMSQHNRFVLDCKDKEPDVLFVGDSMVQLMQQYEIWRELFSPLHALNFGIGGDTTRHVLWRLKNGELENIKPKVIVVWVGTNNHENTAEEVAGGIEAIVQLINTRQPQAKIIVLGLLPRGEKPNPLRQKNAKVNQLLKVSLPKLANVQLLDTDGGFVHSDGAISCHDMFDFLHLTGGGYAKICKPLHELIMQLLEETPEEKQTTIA
EBNA-1 inh: blocks EBNA-1 binding to DNA; inhibition, % at 14.8 µM; EBNA-1 DNA binding, fluorescence polarization; 0.34% of 300,000 active; AID 1950; in the data active means inhibition above about 28%
ZTA DNA inh: ZTA (EBV) inhibition in EBNA-1 counter-screen; P03206; ZTA-DNA binding, fluorescence polarization; inhibition, % at 11 µM; 0.15% of 320,000 active; AID 2234; in the data active means inhibition above about 33%
Target sequence (P03206 whole entry, looked up): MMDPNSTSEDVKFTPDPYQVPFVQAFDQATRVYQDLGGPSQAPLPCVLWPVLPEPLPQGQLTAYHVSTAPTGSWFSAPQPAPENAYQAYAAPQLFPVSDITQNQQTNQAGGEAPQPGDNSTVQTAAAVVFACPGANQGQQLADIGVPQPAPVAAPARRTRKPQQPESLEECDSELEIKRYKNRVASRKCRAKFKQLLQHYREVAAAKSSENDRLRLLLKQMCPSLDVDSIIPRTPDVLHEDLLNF
PAFAH1B3 inh: PAFAH1B3 (human) inhibition. Q15102. recombinant PAFAH1B3, FP-rhodamine probe, fluorescence polarization. inhibition, % at 3.39 µM. 0.28% of 340,000 active. AID 492972;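 active means inhibition above the screen-wide average of all tested compounds plus 3 SD, cut at about 25% in these data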;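 further: 0% = enzyme with DMSO only and 100% = wells lacking PAFAH1B3 protein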
Target sequence (Q15102 whole entry, looked up): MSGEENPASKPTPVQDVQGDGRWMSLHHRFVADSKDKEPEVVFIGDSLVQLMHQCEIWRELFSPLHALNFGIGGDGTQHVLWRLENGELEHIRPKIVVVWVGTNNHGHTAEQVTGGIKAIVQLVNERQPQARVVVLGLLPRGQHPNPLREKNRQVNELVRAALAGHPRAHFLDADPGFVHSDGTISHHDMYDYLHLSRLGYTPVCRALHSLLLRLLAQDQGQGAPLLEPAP
rCAG binder: binds r(CAG) RNA repeats; r(CAG) RNA repeat, TO-PRO-1 dye displacement fluorescence; 1.3% of 370,000 active; AID 651821; inhibition, % at 3 µM;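 active means inhibition above the plate cutoff, the mean of all test compounds on that plate plus 3 SD, cut at about 35% in these data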;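 further: 0% = DMSO alone and 100% = 100 µM mitoxantrone as full dye displacement; higher means more dye released from RNA so lower well fluorescence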
PAFAH2 FP inh: inhibitors of human PAFAH2; recombinant PAFAH2, FP-rhodamine activity probe, fluorescence polarization; inhibition, % at 3.39 µM; 0.99% of 340,000 active;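 active means inhibition above the mean over all tested compounds plus 3 SD, cut at about 30% in these data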;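 further: inhibitors block probe labeling of enzyme so polarization drops; 0% = enzyme with DMSO and 100% = wells lacking PAFAH2 protein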
rCAG binder conf: r(CAG) RNA repeat binding, confirmation; shares compounds with rCAG binder; TO-PRO-1 dye displacement fluorescence; inhibition, % at 3 µM; 70% of 4,300 active; AID 652065;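 active means inhibition above a per-plate cutoff, the mean inhibition of sample wells plus 3 SD, cut at about 35% in these data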;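 further: loss of TO-PRO-1 fluorescence as compound displaces dye from 1x1 AA loop RNA; 0% = DMSO only wells and 100% = 100 µM mitoxantrone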
DNA CAG counter: disrupts DNA CAG TO-PRO-1 complex, flagging rCAG hits. AID 652068. 94% of 4,300 active. d(CAG) DNA oligo TO-PRO-1 dye displacement, fluorescence. inhibition, % at 3 µM. shares compounds with rCAG binder;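 active means inhibition above its plate's cutoff, the mean test-well inhibition plus 3 SD, cut at about 4.8% in these data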;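 further: 0% = DNA dye mix with DMSO and 100% = 100 µM mitoxantrone; hits displace the dye from DNA and so lower well fluorescence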
dCAG dye DR: DNA CAG dye complex inhibition, dose response counter-screen | shares compounds with rCAG binder | DNA CAG/GTC duplex TO-PRO-1 dye displacement fluorescence | IC50, µM | 20% of 250 active | AID 686960; in the data active means IC50 below about 10 µM
* marks the source's active call; other numbers are inactive results; i = inactive; . = no result given.

SMILES | PAFAH1B2 FP inh | EBNA-1 inh | ZTA DNA inh | PAFAH1B3 inh | rCAG binder | PAFAH2 FP inh | rCAG binder conf | DNA CAG counter | others
Nc1c(C(=O)Nc2ccc(Br)cc2)sc2nc(-c3ccco3)ccc12 | 2 | 1 | 3 | 6 | 51* | 7 | 37* | 20*
CCCCC(=O)Nc1ncc(S(=O)(=O)c2ccc([N+](=O)[O-])cc2)s1 | 1 | -4 | 10 | 0 | 5 | 8 | . | .
O=C(Nc1cccc(S(=O)(=O)N2CCCCC2)c1)c1ccccc1NS(=O)(=O)c1ccc(F)cc1 | 7 | 4 | 16 | 3 | 61* | 4 | 76* | 36*
C[C@H]1Cn2nnc(-c3ccccc3)c2Cn2c3ccccc3c(=O)n21 | . | . | . | . | 7 | . | . | .
O=C(/C=C/c1ccc(Cl)cc1)NC(=S)Nc1ccccc1C(=O)O | 3 | 3 | -2 | 0 | 35* | -4 | 33 | 9.1*
O=C(COc1nncc2ccccc12)NCC(F)(F)F | 6 | 9 | 5 | 8 | 1 | 1 | . | .
CS(=O)(=O)c1ccc2nc(NC(=O)c3ccccc3)sc2c1 | 3 | -7 | 7 | 6 | 3 | -1 | . | .
Cc1ccc(C(=O)Nc2scc(-c3ccccc3)c2C(=O)O)cc1 | 6 | 2 | -6 | 14 | 51* | -8 | 34 | 8.8*
Cc1ccc(S(=O)(=O)N2CCN(C(=O)c3cc(S(=O)(=O)N4CCOCC4)c(Cl)cc3Cl)CC2)cc1 | 17 | . | . | 8 | 4 | 2 | . | .
Clc1cccc(Cc2c(-c3ccccc3)nc3ccc(Cl)cn23)c1 | . | . | . | . | 36* | . | 19 | 5.5*
Oc1nc(Nc2ccc(F)cc2)sc1/C=C1\C=Nc2ccccc21 | 2 | -8 | -29 | 16 | 48* | 5 | 25 | 14*
COc1cc(-c2ccc(Nc3ccccc3C(=O)O)c(OC)c2)ccc1Nc1ccccc1C(=O)O | 12 | . | . | 29* | 93* | 54* | 86* | 59*
CC1(C)CC(=O)C(C2C3=C(CC(C)(C)CC3=O)Oc3ccccc32)=C(O)C1 (stereo not drawn) | 7 | 0 | 6 | 4 | 5 | 2 | . | .
O=C(NNC(=S)Nc1ccc(Br)cc1)c1ccc(N2CCOCC2)c([N+](=O)[O-])c1 | 7 | 7 | -17 | 8 | 73* | -3 | 67* | 28*
CC1CCc2c(sc(NC(=O)COC(=O)c3ccc(O)cc3)c2C#N)C1 (stereo not drawn) | 9 | -7 | -3 | -4 | 39* | 20 | 37* | 19*
Cc1ccc(NS(=O)(=O)c2ccc(Cl)c(N=Nc3c(O)[nH]c(=O)[nH]c3=O)c2)cc1Cl | 16 | . | . | 26* | 66* | 41* | 76* | 36*
O=C(Nc1cccc(C(F)(F)F)c1)Nc1ccc(N2CCCC2)c(S(=O)(=O)Nc2ccccc2Cl)c1 | 18 | -2 | -3 | 12 | 46* | -18 | 34 | 18*
N#Cc1c(SCC(=O)Nc2nc3ccc(Br)cc3s2)sc2c(O)cc(=O)[nH]c12 | 12 | 19 | 8 | 19 | 67* | 17 | 82* | 51*
C=CCC12C=C(OC)C(=O)C(C1=O)C(c1ccc(OC)cc1)C2C (stereo not drawn) | . | . | . | . | 2 | . | . | .
O=C(Nc1ccccc1)c1ccc(Nc2c([N+](=O)[O-])cc([N+](=O)[O-])c3ccccc23)cc1 | -1 | 2 | -4 | -7 | 14 | 11 | . | .
CCN(C(=O)COC(=O)c1ccc(Sc2ncn[nH]2)c([N+](=O)[O-])c1)c1ccccc1C | . | . | . | . | 13 | . | . | .
Cc1c(OC(C(=O)O)c2ccccc2)ccc2c(-c3ccccc3)cc(=O)oc12 (stereo not drawn) | 8 | 4 | 10 | 13 | 37* | 6 | 38* | 9.0*
CCOC(=O)c1c(NS(=O)(=O)Cc2ccccc2)sc2c1CCCC2 | 12 | 12 | 7 | 12 | 45* | 7 | 64* | 21* | dCAG dye DR=>30
Oc1ccc(C=NN=C2c3ccccc3-c3ccccc32)c(O)c1 | -3 | . | . | -4 | 49* | -14 | 49* | 32*
CC1=NN(c2ccc(C)c(C)c2)C(=O)C1C(c1cccc(O)c1)C1C(=O)N(c2ccc(C)c(C)c2)N=C1C (stereo not drawn) | 9 | -29 | 9 | -2 | 70* | 9 | 78* | 37*
SMILES | PAFAH1B2 FP inh | EBNA-1 inh | ZTA DNA inh | PAFAH1B3 inh | rCAG binder | PAFAH2 FP inh | rCAG binder conf | DNA CAG counter | others
Cc1nc2c(ccc3nc(NC(=O)C4CC4)sc32)s1 | -1 | 10 | 2 | 2 | 5 | -1 | . | .
CC(=O)N1CCc2cc(S(=O)(=O)NC3CCN(C(=O)CCl)CC3)ccc21 | . | . | . | . | 2 | . | . | .
CCOC(=O)c1ccc(-n2c(O)c(/C=N/NC(=O)C3COc4ccccc4O3)c3ccccc3c2=O)cc1 (stereo not drawn) | -1 | 18 | -4 | 1 | 75* | 1 | 79* | 42*
COc1ccc(/C(N)=N/OC(=O)Cc2ccc(C)cc2)cc1 | 9 | 12 | -2 | 2 | -3 | 10 | . | .
COc1cccc(NC(=O)n2ccc3ccc(-c4ccc5ccn(C(=O)Nc6cccc(OC)c6)c5c4)cc32)c1 | . | . | . | . | 31 | . | . | .
Cc1cc(/C=C2\SC(=S)NC2=O)c(C)n1C | 7 | 6 | -2 | 17 | 51* | 23 | 22 | 7.9*
COc1ccc(N(CC(=O)Nc2cc(OC)c(OC)cc2C(=O)O)S(=O)(=O)c2c(C)noc2C)cc1 | 5 | 3 | 0 | 0 | 41* | 4 | 24 | 3
Cc1ccc(-n2c(SCC(=O)c3ccc(F)cc3)nnc2-c2cnccn2)cc1 | . | . | . | . | 2 | . | . | .
CCCCNC(=O)C(NC(=O)Cc1cc(C(F)(F)F)cc(C(F)(F)F)c1)C(=O)c1ccccc1 (stereo not drawn) | . | . | . | . | 6 | . | . | .
CC1(C(=O)NS(=O)(=O)c2ccc(C#N)cc2)CCN1C(=O)Cc1ccc(-c2ccccc2)cc1 (stereo not drawn) | . | . | . | . | 42* | . | 43* | 11*
COC(=O)[C@@]12C[C@@H](CC(=O)NCC34CC5CC(CC(C5)C3)C4)C(=O)N(Cc3ccco3)C1=CCC(C)(C)C2 | . | . | . | . | 3 | . | . | .
C[C@@H]1CCN(C2CC2)S(=O)(=O)c2c(cccc2N2CC[C@@H](O)C2)O1 | . | . | . | . | 4 | . | . | .
Cc1n[nH]c(C)c1S(=O)(=O)NC(C)Cc1ccccn1 (stereo not drawn) | . | . | . | . | 4 | . | . | .
N#CC1=C(S)N(c2ccccc2)C(c2ccc(-c3ccccc3Cl)o2)NC1=O (stereo not drawn) | 8 | 1 | -5 | 12 | 52* | 11 | 76* | 40*
Cc1ccc(C)c(NC(=O)NNC(=O)c2cc3ccccc3cc2O)c1 | 4 | 4 | 2 | -1 | 35* | -3 | 28 | 9.0*
CCOC(=O)[C@@H]1[C@H]2COc3ccccc3[C@@H]2N2C(=O)N(c3ccc(Cl)cc3)C(=O)[C@]12C | 4 | -7 | -17 | 2 | 2 | 2 | . | .
COc1ccc(-n2c(SCC(=O)Nc3ccc(S(=O)(=O)Nc4nccs4)cc3)nnc2-c2cccs2)cc1 | . | . | . | . | 73* | . | 72* | 33* | dCAG dye DR=i
